Experimental findings from the supplement of paper PMC12808144 are described below.

The test system of experiment [1] is NHEM-hTERT. Briefly: cell viability relative to DMSO control (fraction of DMSO control); higher = less cytotoxic, active = 0.5 or less. Particulars: 1 µM; 120 h. An outline of the steps: (§1)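 Three cell types were screened against 315 approved anti-cancer drugs from TargetMol, acoustically pre-spotted in 384-well plates at 1 µM in duplicate over 120 h: NHEM-hTERT immortalized melanocytes (2500/well), patient-derived Mel-DCC-11 and its resistant subline Mel-DCC-11-R (both 1500/well), all in 40 µl per well. The subline was tested alone and with 8 µM of its selecting drug. Viability, measured by luminescence, was normalised to vehicle controls and averaged across duplicates, with ATPlite 1step as the readout.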

Experiment [2] has as its system Mel-DCC-11-R. Briefly: cell viability relative to DMSO control (fraction of DMSO control); higher = less cytotoxic, active = 0.8 or less. Particulars: 1 µM, 120 h. An outline of the steps:
as §1

Unmarked numbers belong to inactive results.

As to `O=C(c1cc(Cc2n[nH]c(=O)c3ccccc23)ccc1F)N1CCN(C(=O)C2CC2)CC1` [Olaparib], the cell viability was 0.988 in experiment [1], 1.09 in experiment [2] (vemurafenib co-treatment 0 µM) and 0.92 in experiment [2] (vemurafenib co-treatment 8 µM).
The matching figures for `Cc1cn(-c2cc(NC(=O)c3ccc(C)c(Nc4nccc(-c5cnccn5)n4)c3)cc(C(F)(F)F)c2)cn1` [Radotinib]: 1.09, 1.19 and 1.27.
In the case of `CC(C)(S)[C@@H](N)C(=O)O` [Artamine], the values for the cell viability in experiment [1], in experiment [2] (vemurafenib co-treatment 0 µM) and in experiment [2] (vemurafenib co-treatment 8 µM) were 1.08, 1.12 and 1.25, respectively.
As for `CCCCCOC(=O)Nc1nc(=O)n([C@@H]2O[C@H](C)[C@@H](O)[C@H]2O)cc1F` [Capecitabine], the cell viability in experiment [1] was 1.14; in experiment [2] (vemurafenib co-treatment 0 µM), 1.04; in experiment [2] (vemurafenib co-treatment 8 µM), 1.11.
The matching figures for `CC(C)(C)c1nc(-c2cccc(NS(=O)(=O)c3c(F)cccc3F)c2F)c(-c2ccnc(N)n2)s1` [Dabrafenib]: 0.976, 1.03 and 0.894.
For `COc1cc2c(N3CCN(C(=O)Nc4ccc(OC(C)C)cc4)CC3)ncnc2cc1OCCCN1CCCCC1` [Tandutinib], in that order: 1.15, 0.907 and 1.04.
For `CN(C)CCCN1c2ccccc2Sc2ccc(Cl)cc21.Cl` [Chlorpromazine hydrochloride], in that order: 1.06, 1.06 and 1.11.
Turning to `COc1cc(Nc2c(C#N)cnc3cc(OCCCN4CCN(C)CC4)c(OC)cc23)c(Cl)cc1Cl` [Bosutinib], the cell viability was 1.12 in experiment [1], 0.914 in experiment [2] (vemurafenib co-treatment 0 µM) and 1.14 in experiment [2] (vemurafenib co-treatment 8 µM).
Take `Oc1cc(O)cc(/C=C/c2ccc(O)c(O)c2)c1` [Piceatannol]: the cell viability in experiment [1] is 1.09; in experiment [2] (vemurafenib co-treatment 0 µM), 0.982; in experiment [2] (vemurafenib co-treatment 8 µM), 1.
The matching figures for `CC(C)(C#N)c1cc(Cn2cncn2)cc(C(C)(C)C#N)c1` [Anastrozole]: 1.02, 1 and 1.01.
For the compound `CNC(=O)c1ccc(N2C(=S)N(c3cnc(C#N)c(C(F)(F)F)c3)C(=O)C23CCC3)cc1F` [Apalutamide], the cell viability was 1.01 in experiment [1], 0.958 in experiment [2] (vemurafenib co-treatment 0 µM) and 1.1 in experiment [2] (vemurafenib co-treatment 8 µM).
For `COc1cc(NS(C)(=O)=O)ccc1Nc1c2ccccc2nc2ccccc12` [Amsacrine], in that order: 0.72, 1.06 and 0.539 (active).
Regarding `CCCCCCCCCCCCCCCCOP(=O)([O-])OCC[N+](C)(C)C` [Miltefosine], the cell viability in experiment [1] is 1.17; in experiment [2] (vemurafenib co-treatment 0 µM), 0.843; in experiment [2] (vemurafenib co-treatment 8 µM), 0.936.
